This is an account of results in PubChem BioAssay (NCATS).

Values without a mark were called inactive. Inconclusive results are not listed. Activity calls are given as the source filed them. Unless noted, the call rests on the fitted dose curve; in most records, active means well fitted curve in the direction sought with a large enough effect; inconclusive means small, poorly fitted or top-dose-only effect, or another doubt; inactive means no such curve, though single readings can be large; an effect the other way counts as inactive or inconclusive.

The nature of experiment [1]: Cell Viability - BJ (AID 421; calls by dose curve;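 further: potency means the concentration at half of the fitted maximal effect; cells exposed to compound for 40 hours at 37 °C before readout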). The conditions noted are these: BJ fibroblast viability, qHTS. The essentials:
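Luminescent ATP signal (CellTiter-Glo, 20 min at room temperature) served as the read-out of viable BJ cells after 40 hours of compound treatment. Responses were scaled between DMSO and 100 uM tamoxifen, and AC50 values were obtained by Hill modeling.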

Experiment [2] can be described thus: Cell Viability - Jurkat (AID 426;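 active means dose-dependent loss of cell ATP signal giving a full or clear fitted curve, ranked by lower potency value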;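 further: potency means the concentration at half of the fitted maximal effect; cells exposed to compound for 40 hours at 37 °C before ATP read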). To be noted: qHTS. The essentials: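 Luminescent ATP read-out (CellTiter-Glo, 20 min at room temperature) after 40 hr compound exposure at 37 °C of Jurkat E6-1 cells, 5000/well. Decreased ATP taken as cytotoxicity; AC50 from standard Hill equation.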
(Quantitative high-throughput screening tests each substance at several concentrations.)

Experiment [3] is described as follows: Cell Viability - Hek293 (AID 427;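 active means compounds whose dose-response curve shows a full or clear partial loss of cell viability, called from curve shape rather than a numeric limit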;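 further: potency means the concentration at half of the fitted maximal effect; cells exposed to compound for 40 hours at 37 °C before reading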). To be noted: qHTS. In short, it runs like this:
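Luminescent ATP read-out (CellTiter-Glo, 20 min RT) after 40 hr compound exposure at 37 °C in complete medium. Signal normalized to DMSO (basal) and 100 uM tamoxifen (100% inhibition); concentration-response fitted with the standard Hill equation to give AC50.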

Experiment [4] in a line: Cell Viability - HepG2 (AID 433; calls by dose curve; further: potency means the concentration at half of the fitted maximal effect). To be noted: qHTS. The essentials: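 Read-out is luciferase-based quantitation of cellular ATP as a measure of viable HepG2 cells after 40 h treatment at 37 °C. Signal decrease is scaled between DMSO-only and 100 uM tamoxifen controls, with AC50 fitted by the Hill equation.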
Experiment [5] can be described thus: Cell Viability - SK-N-SH (AID 435; calls by dose curve; further: potency means the concentration at half of the fitted maximal effect). To be noted: SK-N-SH neuroblastoma cell viability qHTS. The essentials:
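Luminescent ATP signal served as the viability read-out after 40 hours of compound treatment of human neuroblastoma SK-N-SH cells. Concentration-response data, scaled between DMSO and 100 uM tamoxifen, gave AC50 values by standard Hill modeling.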

In experiment [6] the target is Mitogen-activated protein kinase 10 (Mus musculus) (UniProt Q61831). As to the kind of experiment: JNK3 AlphaScreen Assay (AID 530; active means well fitted curve in either direction with a large enough effect, not every such curve was filed as active;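 further: kinase came from lysate of stimulated human HepG2 cells; on the % scale 0 is the no-effect control and ±100 the full control effect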). The conditions noted are these: JNK3 lysate, c-Jun phosphorylation; series mostly up to 57.1 µM. In short, it runs like this: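 Biotinylated GST-cJun(1-79) served as substrate for JNK3 in HepG2 lysates stimulated with IL-1beta and TNF-alpha. ATP was 10 uM final, pH 7.6. Ser73 phosphorylation was quantified by AlphaScreen (680 nm excitation).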
A general note: Bead proximity is the source of the signal in Alpha formats.

The nature of experiment [7]: Cell Viability - N2a (AID 540).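 Further: plate controls were DMSO alone for no effect and tamoxifen control for full effect; nearly all actives have a fitted effect of over 45% in size.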 To be noted: N2a mouse neuroblastoma cell viability; activity change, negative = cytotoxicity: at 92.2 µM (top of the series). The essentials:
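N2a mouse neuroblastoma, 1500 cells/well, 5 hr settle; compound 40 hr, 37 °C; CellTiter-Glo 20 min RT; luminescence; Hill-fit AC50.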

A short description of experiment [8]: Cell Viability - NIH 3T3 (AID 541).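 Further: plate controls were DMSO alone for no effect and tamoxifen positive control for full effect; nearly all actives have a fitted effect of over 25% in size.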 The conditions noted are these: NIH 3T3 cell viability, qHTS; activity change, negative = cytotoxicity: at 92.2 µM (top of the series). In short, it runs like this: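 qHTS format; 40 hr compound exposure, 37 °C; CellTiter-Glo luminescence (cellular ATP) read-out after 20 min at RT. Decrease in ATP = cytotoxicity; AC50 from standard Hill fit.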

A short description of experiment [9]: Cell Viability - HUV-EC-C (AID 542). Further: on the % scale 0 is the no-effect control and ±100 the full control effect; nearly all actives have a fitted effect of over 35% in size. The conditions noted are these: HUV-EC-C endothelial cell viability, qHTS; series mostly up to 92.2 µM. The essentials:
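Luminescent ATP read-out (CellTiter-Glo, 20 min room temperature) after 40 hr compound treatment of HUV-EC-C cells at 37 °C. Concentration-response data fitted with the standard Hill equation to give AC50; tamoxifen and doxorubicin served as positive controls.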

A short description of experiment [10]: Cell Viability - H-4-II-E (AID 543). Further: on the % scale 0 is the no-effect control and ±100 the full control effect; nearly all actives have a fitted effect of over 35% in size. To be noted: H-4-II-E rat hepatoma viability; series mostly up to 92.2 µM. In short, it runs like this:
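qHTS, rat hepatoma H-4-II-E, 1500 cells/well; 40 hr compound exposure, 37 °C; CellTiter-Glo ATP luminescence after 20 min RT; AC50 by standard Hill fit.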

The nature of experiment [11]: Cell Viability - SH-SY5Y (AID 544). Further: nearly all actives have a fitted effect of over 55% in size. To be noted: SH-SY5Y neuroblastoma cell viability; viability change, negative = cytotoxic: at 92.2 µM (top of the series). In short, it runs like this: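 SH-SY5Y, 1500 cells/well, 5 hr pre-incubation 37 °C; cpd 40 hr 37 °C; CellTiter-Glo 20 min RT; luminescence (ATP) read. qHTS concentration-response, Hill fit → AC50. Tamoxifen, doxorubicin as positive controls.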

Experiment [12] can be described thus: Cell Viability - Mesenchymal (AID 546).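 Further: cells exposed to compound for 40 hours before reading.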 To be noted: mesenchymal cells viability, qHTS; series mostly up to 91.7 µM. The essentials:
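In this qHTS cytotoxicity format, glomerulus-derived human mesenchymal kidney cells received compound for 40 hr, then luciferase-based ATP quantitation. Concentration-response data were fitted with the Hill equation.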

Experiment [13] is described as follows: Cellular Toxicity (caspase-3) HepG2 (AID 654).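 Further: cells exposed to compound for 16 hours before reading; 0% = DMSO alone and 100% = caspase signal from 100 µM tamoxifen.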 The conditions noted are these: HepG2 caspase-3 activation, luminescence; series mostly up to 92.2 µM. In short, it runs like this: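 Luminescent Caspase-Glo 3/7 readout after 16 hr compound exposure of human hepatocellular carcinoma HepG2 cells at 37 °C; qHTS concentration-response, normalized DMSO = 0%, 100 uM tamoxifen = 100%; AC50 by standard Hill equation.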

A short description of experiment [14]: Cellular Toxicity (caspase-3) Jurkat (AID 655).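 Further: cells exposed to compound for 16 h at 37 °C before reading.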 To be noted: Jurkat caspase-3 activation, luminescence; caspase-3 activation: at 92.2 µM (top of the series), DMSO = 0%, tamoxifen = 100%. In short, it runs like this: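 5000 Jurkat cells/well; compound 16 hr, 37 °C; Caspase-Glo 3/7 added, 20 min RT; luminescence read. Norm: DMSO = 0%, tamoxifen 100 uM = 100%. AC50, Hill model.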

A short description of experiment [15]: Cellular Toxicity (caspase-3) HUV-EC-C (AID 656). To be noted: HUV-EC-C cells, caspase-3 activation (apoptosis), vehicle = 0, 100 µM tamoxifen = 100%; series mostly up to 92.2 µM. In short, it runs like this: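 qHTS; HUV-EC-C, 1000 cells/well; 5 hr settle, 16 hr cmpd, 37°C; Caspase-Glo 3/7, 20 min RT; luminescence. Norm: DMSO = 0%, tamoxifen 100 uM = 100%. Hill-fit AC50.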

The nature of experiment [16]: Cellular Toxicity (caspase-3) SHSY5Y (AID 657).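 Further: cells exposed to compound for 16 hours at 37 °C.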 To be noted: SH-SY5Y caspase-3 activation, DMSO zero, 10 µM staurosporine = 100%; series mostly up to 91.7 µM. In short, it runs like this:
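qHTS, SH-SY5Y, 1500 cells/well, 5 h pre-incubation 37 °C; compound 16 h 37 °C; Caspase-Glo 3/7 1 h RT; luminescence. Norm.: DMSO = 0, 10 uM staurosporine = 100%. Hill fit → AC50.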

Experiment [17] in a line: Cellular Toxicity (caspase-3) BJ (AID 658).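 Further: cells exposed to compound for 16 hours.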 The conditions noted are these: BJ fibroblasts, luminescence, normalized: DMSO 0%, staurosporine 100%; series mostly up to 91.7 µM. In short, it runs like this:
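Plated BJ cells (1000/well) rested 5 hr, received compound for 16 hr at 37 °C, then Caspase-Glo 3/7 reagent for 1 hr at room temperature before luminescence reading.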

The nature of experiment [18]: Cellular Toxicity (caspase-3) MRC-5 (AID 659). The conditions noted are these: MRC-5 cells, luminescence, normalized: DMSO 0%, 10 µM staurosporine 100%; series mostly up to 91.7 µM. In short, it runs like this:
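Apoptosis readout in MRC-5 cells: luciferase light generated after caspase 3/7 cleaves a peptide-aminoluciferin substrate, measured post 16 hr compound incubation at 37 °C.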

Experiment [19] in a line: Cell Viability - Renal Proximal Tubule (AID 545). Further: nearly all actives have a fitted effect of over 40% in size. The conditions noted are these: renal proximal tubule cells viability, primary cells of rat origin; series mostly up to 91.7 µM. The essentials:
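Luminescent ATP signal (CellTiter-Glo) served as the viability read-out after 40 hr compound exposure of freshly isolated rat proximal tubule cells at 37 °C. Concentration-dependent ATP loss was fitted with the Hill equation to give AC50.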

A short description of experiment [20]: Cell Viability - MRC5 (AID 434; calls by dose curve;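 further: potency means the concentration at half of the fitted maximal effect; cells exposed to compound for 40 hours at 37 °C; potency reflects cytotoxicity seen as loss of intracellular ATP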). To be noted: MRC5 lung fibroblast viability, qHTS. The essentials: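 Decrease in intracellular ATP, quantified by luciferase light output, reflects compound toxicity toward MRC5 cells exposed for 40 hr in complete culture medium. Concentration-response curves, scaled between DMSO and 100 uM tamoxifen, gave AC50 values.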

As for `CC(C)Nc1ccccc1`, the Potency in experiment [1], in experiment [2], in [3], in experiment [4] and in experiment [5] was above 92 µM each time. In addition, the call in [6], in experiment [15], in experiment [16], in experiment [17] and in [18] was inactive. For the same compound, the activity change, negative = cytotoxicity in [7] was -9.13%. Besides, the Potency entry in experiment [8], in [9], in experiment [10], in experiment [11], in [12] and in experiment [13] was “inactive” each time. Also, in experiment [14], the caspase-3 activation was 2.39%.
In the case of `CC(=O)CC(C)C`, the Potency in experiment [1], in [2], in [3], in [4] and in [5] was above 92 µM throughout. The outcome in [6], in experiment [15], in experiment [16] and in [18] was inactive. In addition, the activity change, negative = cytotoxicity in experiment [7] was -14.8%. The Potency entry in experiment [8], in [9], in experiment [10], in [11], in [19] and in experiment [13] was “inactive” in each case. Moreover, the caspase-3 activation in experiment [14] was -2.68%.
Take `Nc1cc(Cl)c([N+](=O)[O-])cc1O`: the Potency in [1], in experiment [2], in experiment [3], in [4] and in experiment [5] was above 92 µM in each case. For the same compound, the call in experiment [6], in experiment [15], in experiment [17] and in experiment [18] was inactive. Also, the activity change, negative = cytotoxicity in experiment [7] was -99.1% (active). Besides, the Potency result in [9], in experiment [10], in experiment [11], in experiment [19], in [12] and in experiment [13] was “inactive” in each case. For the same compound, in experiment [14], the caspase-3 activation is 1.7%.
Turning to `O=P(O)(OCc1ccccc1)OCc1ccccc1`, the Potency in experiment [1], in experiment [2], in experiment [3], in [4] and in experiment [20] was above 92 µM in each case. In addition, the outcome in experiment [6], in experiment [15], in experiment [17] and in experiment [18] was inactive. Moreover, the Potency result in experiment [8], in experiment [9], in [10], in [11], in experiment [19] and in [12] was “inactive” in each case. The caspase-3 activation in experiment [14] was 1.88%.
In the case of `C/C(C=O)=C/c1ccccc1`, the Potency in experiment [1], in [2], in experiment [3], in experiment [4] and in [20] was above 92 µM each time. In addition, the outcome in experiment [6], in experiment [15], in experiment [16], in experiment [17] and in experiment [18] was inactive. For the same compound, the Potency entry in experiment [8], in [9], in [10], in experiment [11], in [12] and in experiment [13] was “inactive” in each case. For the same compound, the caspase-3 activation in experiment [14] was -0.305%.
Turning to `CC(=O)c1ccccc1[N+](=O)[O-]`, the Potency in experiment [1], in [2], in [3], in experiment [4] and in experiment [5] was above 92 µM in each case. In addition, the call in [6], in experiment [15], in experiment [16], in experiment [17] and in experiment [18] was inactive. Besides, the activity change, negative = cytotoxicity in experiment [7] was -16.5%. Further, the Potency result in experiment [8], in experiment [9], in [10], in experiment [11], in experiment [12] and in experiment [13] was “inactive” throughout. The caspase-3 activation in experiment [14] is 0.506%.
For `CCCCCCCCCCCCOCC1CO1` (configuration not stated), the Potency in experiment [1], in experiment [2], in [3], in experiment [4] and in experiment [20] was above 92 µM each time. The call in experiment [6], in [15], in experiment [16], in experiment [17] and in experiment [18] was inactive. Besides, the activity change, negative = cytotoxicity in experiment [7] was 0.002%. For the same compound, the Potency entry in [8], in experiment [9], in experiment [10], in [11], in experiment [19] and in [12] was “inactive” each time. Also, the Potency entry in experiment [13] is “inactive”. Moreover, the caspase-3 activation in experiment [14] is 3.67%.
